# Results filed as inconclusive are left out. Where a call stands in place of a potency, no number is given. Activity calls are given as the source filed them. Calls come from the whole dose curve.
# Biological target: Muscarinic acetylcholine receptor M1 (Homo sapiens) (UniProt P11229)
# Assay: Cholinergic receptor muscarinic 1 (CHRM1) small molecule antagonists, cell-based qHTS assay (AID 1963588); note: nearly all actives have a fitted effect of over 40% in size
# Conditions: CHRM1-CHO antagonist mode, calcium flux fluorescence; series mostly up to 61.5 µM
# Source text: National Center for Advancing Translational Sciences [NCATS]
# Division of Preclinical Innovation [DPI]
# U.S. Environmental Protection Agency [EPA]
# National Institutes of Environmental Health Sciences [NIEHS]
# National Toxicology Program [NTP]
# U.S. Food and Drug Administration [FDA]
# The CHRM1 is a muscarinic receptor. This receptor plays a crucial role in learning and memory processes and has long been identified as a promising therapeutic target for the improvement of cognitive decline in Alzheimer's disease (AD). The CHRM1-CHO cell line stably expressing human muscarinic acetylcholine receptor M1 (CHRM1) can be used for screening agonists and antagonists of interactions between CHRM1 and its ligands. The CHRM1-CHO Calcium Flux Assay is a homogeneous fluorescence-based assay for detecting the intracellular calcium level using FDSS kinetic plate reader system.
# Tox21 Assay Protocol Summary:
# CHRM1-CHO cells were dispensed at 1000 cells/3uL/well in 1536-well black-clear bottom plates using a Multidrop Dispenser. After the assay plates were incubated at a 37 C/5% CO2 incubator for 18 h, 3 uL of Dye Loading Buffer was transferred to the assay plate by a Flying Reagent Dispenser. The assay plates were incubated at 37 C for 1h. For antagonist mode, 23 nL of compounds dissolved in DMSO, positive controls or DMSO only was transferred to the assay plate by a pin tool. After 5 min incubation at room temperature, 1.5 uL of acetylcholine at 50nM was added to each well. The fluorescence intensity in the plates was measured using FDSS 7000EX kinetic plate reader for 3 min at 1 sec intervals. Each test compound was measured at 15 concentrations in three independent runs.
# Potency is the fitted concentration of half-maximal effect.
# Muscarinic acetylcholine receptor M1 (Homo sapiens), sequence (P11229 whole entry, looked up): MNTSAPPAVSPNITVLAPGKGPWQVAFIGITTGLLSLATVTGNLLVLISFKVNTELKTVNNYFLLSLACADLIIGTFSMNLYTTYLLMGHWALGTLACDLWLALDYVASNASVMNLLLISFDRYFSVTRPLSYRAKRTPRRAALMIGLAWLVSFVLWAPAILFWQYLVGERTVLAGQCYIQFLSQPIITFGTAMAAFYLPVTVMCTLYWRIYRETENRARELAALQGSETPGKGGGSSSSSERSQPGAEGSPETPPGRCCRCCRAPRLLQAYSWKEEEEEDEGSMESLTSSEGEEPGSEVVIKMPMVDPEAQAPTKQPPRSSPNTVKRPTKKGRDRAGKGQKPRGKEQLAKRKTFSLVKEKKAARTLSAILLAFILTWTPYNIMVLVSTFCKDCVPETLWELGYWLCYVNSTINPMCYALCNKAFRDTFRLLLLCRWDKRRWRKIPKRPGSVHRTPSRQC
row,Structure (SMILES),Potency
1,CCN[C@@H](C)Cc1ccccc1,inactive
2,c1ccc2c(c1)OCC(C1=NCCN1)O2 (stereo not given),inactive
3,CCOC1Oc2ccc(OS(C)(=O)=O)cc2C1(C)C (stereo not given),inactive
4,[Cl-].[Cl-].[Sn+2],inactive
5,Cc1c(COC(=O)[C@@H]2[C@H](/C=C(\Cl)C(F)(F)F)C2(C)C)cccc1-c1ccccc1,inactive
6,CCCCC(CC)COC(=O)OOC(C)(C)C (stereo not given),inactive
7,O=C(Cl)c1ccccc1F,inactive
8,O=C(NC(=O)c1c(F)cccc1F)Nc1cc(Cl)c(OC(F)(F)C(F)F)c(Cl)c1,inactive
9,S=C=NCCc1ccccc1,inactive
10,O=[N+]([O-])c1ccc(F)c([N+](=O)[O-])c1,inactive
11,CCO[C@H]1O[C@@H]2OC3(C)CC[C@H]4[C@H](C)CC[C@@H]([C@H]1C)[C@@]24OO3,inactive
12,CCCN(CCC)c1c([N+](=O)[O-])cc(S(C)(=O)=O)cc1[N+](=O)[O-],10.6 µM (active)
13,C#CC1(O)CCCCC1,inactive
14,CCCSP(=S)(OCC)Oc1ccc(SC)cc1 (stereo not given),inactive
15,CON(C)C(=O)Nc1ccc(Br)c(Cl)c1,inactive
16,CC(C)[C@]12CC(=O)[C@H](C)[C@H]1C2,inactive
17,CCOP(=S)(OCC)SCSc1ccc(Cl)cc1,inactive
18,Cc1ccccc1OP(=O)(Oc1ccccc1C)Oc1ccccc1C,inactive
19,CC1=C(C(=O)Nc2ccccc2)S(=O)(=O)CCO1,inactive
20,CCCN(CC)CC1COC2(CCC(C(C)(C)C)CC2)O1 (stereo not given),inactive

row,Structure (SMILES),Potency
1,CO/N=C(/C(=O)OC)c1ccccc1COc1ccccc1C,inactive
2,Oc1cccc(Cl)c1,inactive
3,CCC(C)c1cc(C(C)(C)C)cc(-n2nc3ccccc3n2)c1O (stereo not given),inactive
4,O=C(O)CC(Cl)C(=O)O (stereo not given),inactive
5,CN1C(=O)C(O)N=C(c2ccccc2)c2cc(Cl)ccc21 (stereo not given),inactive
6,Fc1ccc(Oc2ccnc3cc(Cl)cc(Cl)c23)cc1,inactive
7,C/C(=C\c1ccccc1)[N+](=O)[O-],inactive
8,COP(=O)(OC)O/C(C)=C/C(=O)N(C)C,inactive
9,CCNP(=S)(OC)O/C(C)=C/C(=O)OC(C)C (stereo not given),inactive
10,CC(C)(C)c1cc([N+](=O)[O-])cc([N+](=O)[O-])c1O,inactive
11,CSc1ccc(C(=O)C(C)(C)N2CCOCC2)cc1,inactive
12,CC(C)(C)c1ccc(CSc2cnn(C(C)(C)C)c(=O)c2Cl)cc1,inactive
13,N#Cc1c2ccccc2cc2ccccc12,inactive
14,CO/N=C(\C(=O)OC)c1ccccc1CO/N=C(\C)c1cccc(C(F)(F)F)c1,inactive
15,O=C(Nc1ccccc1)c1ccccc1I,inactive
16,CNC(=O)O/N=C(\C)SC,inactive
17,COC(=O)C(C)N(C(=O)c1ccco1)c1c(C)cccc1C (stereo not given),inactive
18,CCC1(c2cccc(O)c2)CCCCN(C)C1 (stereo not given),inactive
19,OC(c1ccccc1)(c1ccccc1)C1CCNCC1,4.6 µM (active)
20,BrCC(Br)C1CCC(Br)C(Br)C1 (stereo not given),inactive

# Reference: PubChem BioAssay (Tox21)
